The record followed here is PubChem BioAssay AID1345085 (National Center for Advancing Translational Sciences (NCATS), 2018).

Molecules are shown by their SMILES. Results filed as inconclusive are left out. Unmarked numbers belong to inactive results. Activity calls are given as the source filed them. Calls come from the whole dose curve; as a rule, active = well fitted cell-killing curve with a large enough effect; inconclusive = small, poorly fitted or top-dose-only effect, or effect the other way; inactive = no such curve, though single readings can be large or run the other way.
% is set by controls: 0 for no effect and ±100 for the full control effect; potency is the fitted concentration of half-maximal effect.

The test system of this test is CASKI. Nature of the test: Confirmatory qHTS for gynecologic anti-cancer compounds from libraries of approved drugs and bioactive compounds. Note: nearly all actives have a fitted effect of over 55% in size. The settings on record: gynecologic cancer cell panel viability, ATPlite luminescence, 48 h; series mostly up to 57.6 µM. In outline: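 ATPlite luminescence read-out of cell viability; IC50 from 11-point 1:3 titrations, 57.5 uM to 0.977 nM, 48 h compound exposure at 37 C, 5% CO2. Cells seeded at 1,000/well 16 h before dosing.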
For orientation: qHTS replaces the single test concentration by a dilution series.
Turning to `O=C(CCCCCCNC(=O)c1cnc(N(c2ccccc2)c2ccccc2)nc1)NO`, the Potency was 21.7 µM (active). For the compound `CC(C)(C)C(=O)OCOP(=O)(COCCn1cnc2c(N)ncnc21)OCOC(=O)C(C)(C)C`, the Potency entry is “inactive”.

For the compound `O=C(c1ccc(F)c(F)c1Nc1ccc(I)cc1F)N1CC(O)([C@@H]2CCCCN2)C1`, the Potency is 17.2 µM (active). Still for that read-out and setting: the same measure for `CC[C@H](CC#N)OC(=O)N[C@@H](C)c1cccc(NC(=O)Nc2ccc(-c3cnco3)c(OC)c2)c1`: “inactive”; for `CCN1CCN(Cc2ccc(-c3cc4c(NC(C)c5ccccc5)ncnc4[nH]3)cc2)CC1` (centres undefined): 19.3 µM (active). The same measure, in the same setting: the same measure for `Nc1cccc(-c2cc3c(Oc4cccc(O)c4)ncnc3[nH]2)c1`: 7.69 µM (active); for `O=C(/C=C/c1cccc(S(=O)(=O)Nc2ccccc2)c1)NO`: 4.73 µM (active). In the case of `CCC(=O)N1CCN(c2ccc(-n3c(=O)ccc4cnc5ccc(-c6cnc7ccccc7c6)cc5c43)cc2C(F)(F)F)CC1`, the activity change, negative = viability loss is -25.9% [at 10.7 µM]. Regarding `CCOC(=O)C1=C(C)NC2=C(C(=O)CC(C)(C)C2)C1c1ccc(-c2ccccc2)cc1` (centres undefined), the Potency entry is “inactive”. Same read-out and setting: the figure for `Cc1cc(Nc2nc(N[C@@H](C)c3ccc(F)cc3)c(C#N)cc2F)n[nH]1` is 13.7 µM (active).

Regarding `Cc1c(C)n(Cc2ccc(-c3ccccc3C(=O)O)cc2)c2ccc(C(=O)N[C@@H](C)c3ccc([N+](=O)[O-])cc3)cc12`, the Potency result was “inactive”. Still for that read-out and setting: the same measure for `CCc1c2c(nc3ccc(O)cc13)-c1cc3c(c(=O)n1C2)COC(=O)[C@]3(O)CC`: 0.153 µM (active); for `CCC1C(=O)N(C)c2cnc(Nc3ccc(C(=O)NC4CCN(C)CC4)cc3OC)nc2N1C1CCCC1` (centres undefined): 6.85 µM (active).

Regarding `COc1cccc2c1C(=O)c1c(O)c3c(c(O)c1C2=O)C[C@@](O)(C(=O)CO)C[C@@H]3O[C@H]1C[C@H](N)[C@H](O[C@@H]2CCCCO2)[C@H](C)O1`, the Potency is 17.2 µM (active). The same measure, in the same setting: the same measure for `Cn1c(=O)c(-c2c(Cl)cccc2Cl)cc2cnc(Nc3cccc(C(=O)O)c3)nc21`: 3.06 µM (active); for `CCS(=O)(=O)c1cccc(-c2cc(C(=O)NC3CCN(C)CC3)c(C)c3[nH]c4ncc(C)cc4c23)c1`: 4.76 µM (active); for `O=C(Nc1cccnc1)N1CCC(Cc2cccc(Oc3ccc(C(F)(F)F)cn3)c2)CC1`: 12.2 µM (active). As for `COc1cc(-c2nn(C3CCC(N4CCN(C(C)=O)CC4)CC3)c3ncnc(N)c23)ccc1NC(=O)c1cc2ccccc2n1C` (centres undefined), the Potency result was “inactive”. Still for that read-out and setting: the same measure for `Cc1cncc2cccc(S(=O)(=O)N3CCCN(C(=O)CN)C[C@@H]3C)c12`: “inactive”. On the same count and under the same terms, the entry for `CCCc1nn(C)c2c(=O)[nH]c(-c3cc(S(=O)(=O)N4CCN(C)CC4)ccc3OCC)nc12` is “inactive”.

As to `CN1C2CCC1CC(OC(=O)[C@H](CO)c1ccccc1)C2` (some centres undefined), the Potency result was “inactive”. For the compound `Cc1cnc(Nc2ccc(CN3CCOCC3)cc2)nc1Nc1cccc(S(=O)(=O)NC(C)(C)C)c1`, the Potency was 4.85 µM (active). On the same count and under the same terms, the entry for `CN1CCCC(n2nc(Cc3ccc(Cl)cc3)c3ccccc3c2=O)CC1` (centres undefined) is “inactive”. Still for that read-out and setting: the same measure for `CN(NC(=O)CC(=O)NN(C)C(=S)c1ccccc1)C(=S)c1ccccc1`: “inactive”.

For the compound `O=C(Nc1cn[nH]c1-c1nc2ccc(CN3CCOCC3)cc2[nH]1)NC1CC1`, the Potency is 2.73 µM (active). Same read-out and setting: the same measure for `CC[C@@]1(O)C(=O)OCc2c1cc1n(c2=O)Cc2cc3c(CN(C)C)c(O)ccc3nc2-1`: 1.09 µM (active); for `Fc1cc(-c2cccc3ncc(-c4cnn(C5CCNCC5)c4)nc23)cc(F)c1CN1CCOCC1`: 34.3 µM (active); for `COc1cc2nccc(Oc3ccc(NC(=O)Nc4cc(C)on4)c(Cl)c3)c2cc1OC`: 27.3 µM (active).

As to `NC(=O)Nc1cc(-c2cccc(F)c2)sc1C(=O)NC1CCCNC1` (centres undefined), the Potency is 2.17 µM (active). On the same count and under the same terms, the entry for `COc1ccc(CCC(=O)c2c(O)cc(O[C@@H]3O[C@H](CO)[C@@H](O)[C@H](O)[C@H]3O[C@@H]3O[C@@H](C)[C@H](O)[C@@H](O)[C@H]3O)cc2O)cc1O` is “inactive”; for `Cc1cc(CN2CCN(c3c(Br)cnc4nc(-c5ccc(N6CCN(C)CC6)cc5)[nH]c34)CC2)no1` it is 27.3 µM (active).

Take `C#C[C@]1(O)CC[C@H]2[C@@H]3CCC4=CC(=O)CC[C@@H]4[C@H]3CC[C@@]21CC`: the Potency result is “inactive”. For `C[C@@H](Oc1cc(-c2cnn(C3CCNCC3)c2)cnc1N)c1c(Cl)ccc(F)c1Cl`, the Potency was 24.3 µM (active).

As for `CN1CCN(Cc2ccc(NC(=O)Nc3ccc(Oc4cc(NC(=O)C5CC5)ncn4)cc3)cc2C(F)(F)F)CC1`, the Potency was 0.611 µM (active).
